# Experimental data from PubChem BioAssay (EPA / NIEHS).
# Where “and” joins values, the source holds several entries; their conditions need not be identical. Identical values can stand only once. Inconclusive results are not listed. Calls of active or inactive are those of the source. Rule for the calls, unless noted: active = hit-call score of the fitted dose curve at least 0.9, where 1 is the maximum; inconclusive = response in the unintended direction; inactive = score below 0.9.
# Target: Nucleoli Translocation, AR (gene 367) (UniProt P10275)
# Test: UPITT_HCI_U2OS_AR_TIF2_Nucleoli_Antagonist: University of Pittsburgh U2OS Androgen Receptor-Transcriptional Intermediary Factor 2 (AR-TIF2) Antagonism High Content Imaging Assay for Nucleoli Translocation (AID 2283997)
# Details: not given
# Summary of the method: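 Measured quantity was AR-RFP fluorescence localized to nucleoli in engineered U2OS cells also bearing TIF2-GFP, acquired on automated high-content imagers. Primary testing used 20 uM compound; actives were confirmed in triplicate wells.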
# Sequence of Nucleoli Translocation, AR (gene 367) (P10275 whole entry, looked up): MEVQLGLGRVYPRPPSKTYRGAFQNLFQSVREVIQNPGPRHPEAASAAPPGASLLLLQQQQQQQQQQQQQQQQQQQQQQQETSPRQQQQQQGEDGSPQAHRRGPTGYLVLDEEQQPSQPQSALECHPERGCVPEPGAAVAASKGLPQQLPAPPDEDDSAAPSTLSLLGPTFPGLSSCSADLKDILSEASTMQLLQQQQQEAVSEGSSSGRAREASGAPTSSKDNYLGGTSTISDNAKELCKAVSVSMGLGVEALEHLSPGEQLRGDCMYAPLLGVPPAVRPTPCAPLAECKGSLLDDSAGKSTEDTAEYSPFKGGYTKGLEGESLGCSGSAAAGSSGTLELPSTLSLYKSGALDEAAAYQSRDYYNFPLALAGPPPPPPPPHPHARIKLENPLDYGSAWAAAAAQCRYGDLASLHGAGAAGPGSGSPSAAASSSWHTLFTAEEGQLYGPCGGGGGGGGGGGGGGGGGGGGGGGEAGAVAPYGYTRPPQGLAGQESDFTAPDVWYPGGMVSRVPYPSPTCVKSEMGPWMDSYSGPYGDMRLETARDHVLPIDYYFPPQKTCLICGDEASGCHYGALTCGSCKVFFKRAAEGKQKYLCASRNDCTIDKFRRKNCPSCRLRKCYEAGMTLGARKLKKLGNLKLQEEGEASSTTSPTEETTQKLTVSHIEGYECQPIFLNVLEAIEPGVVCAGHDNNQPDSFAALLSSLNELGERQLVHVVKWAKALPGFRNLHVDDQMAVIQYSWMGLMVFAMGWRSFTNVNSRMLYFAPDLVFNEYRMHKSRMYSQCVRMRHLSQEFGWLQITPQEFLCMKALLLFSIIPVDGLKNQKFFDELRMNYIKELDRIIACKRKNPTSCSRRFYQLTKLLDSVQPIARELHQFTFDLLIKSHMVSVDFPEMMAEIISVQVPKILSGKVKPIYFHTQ
Compound,AC50,outcome
CC[C@H](c1ccc(O)cc1)[C@@H](CC)c1ccc(O)cc1,50 µM (active),–
O=C(/C=C/c1ccc(O)cc1)CC(=O)/C=C/c1ccc(O)cc1,16.3 µM (active),–
NC(=O)N1C(=O)C(C(=O)c2cc(Cl)cs2)c2cc(F)c(Cl)cc21 (stereo not given),–,inactive
N#C[C@@H]1CC(F)(F)CN1C(=O)CNC1CC2CCC(C1)N2c1ncccn1 (stereo not given in full),–,inactive
Cc1cc(CCN2CCN(c3nsc4ccccc34)CC2)cc2c1NC(=O)CC2(C)C,50 µM (active),–

# Target: Ratio of Nucleoli Translocation and Cytoplasm, AR (gene 367) (UniProt P10275)
# Test: UPITT_HCI_U2OS_AR_TIF2_Nucleoli_Cytoplasm_Ratio_Antagonist: University of Pittsburgh U2OS Androgen Receptor-Transcriptional Intermediary Factor 2 (AR-TIF2) Antagonism High Content Imaging Assay for Ratio of Nucleoli Translocation and Cytoplasm (AID 2283999);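 note: antagonists lower the DHT-driven ratio of nucleolar to cytoplasmic red signal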
# Details: not given
# Summary of the method: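 U2OS cells co-expressing RFP-tagged human AR and GFP-tagged TIF2, antagonist mode with DHT as baseline. Nucleolar-to-cytoplasmic red fluorescence ratio imaged by high-content microscopy; final compound 20 uM (0.2% DMSO) primary, 0.195–50 uM (0.5% DMSO) concentration-response.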
# Sequence of Ratio of Nucleoli Translocation and Cytoplasm, AR (gene 367) (P10275 whole entry, looked up): as above
Compound,outcome,AC50
CCC(=C(c1ccc(O)cc1)c1ccc(OCCN(C)C)cc1)c1ccccc1,inactive,–
CCCCCCCCCCCCc1ccccc1S(=O)(=O)O,inactive,–
COCC(C)OCC(C)O (stereo not given),inactive,–
CC(=O)CC(C)(C)O,inactive,–
Nc1cccc2c(N)cccc12,inactive,–
Cc1oc(-c2ccccc2)nc1CCOc1ccc(C[C@H](Nc2ccccc2C(=O)c2ccccc2)C(=O)O)cc1,inactive,–
Oc1cc2ccccc2c2ccccc12,–,3.08 µM (active)
c1ccc2c(c1)ccc1ccccc12,inactive,–
COc1cc(CCC(=O)CC(=O)CCc2ccc(O)c(OC)c2)ccc1O,inactive,–
CCCCC[C@H](O)CC(=O)CCc1ccc(O)c(OC)c1,inactive,–
CCCOc1sc(C(=O)N2CCC(c3cc(CN)ccc3F)CC2)c(C)c1Br,inactive,–
CC[C@H](c1ccc(O)cc1)[C@@H](CC)c1ccc(O)cc1,inactive,–
O=C(/C=C/c1ccc(O)cc1)CC(=O)/C=C/c1ccc(O)cc1,inactive,–
OCCC(F)(F)C(F)(F)C(F)(F)C(F)(F)C(F)(F)C(F)(F)C(F)(F)C(F)(F)F,inactive,–
NC(=O)N1C(=O)C(C(=O)c2cc(Cl)cs2)c2cc(F)c(Cl)cc21 (stereo not given),inactive,–
N#C[C@@H]1CC(F)(F)CN1C(=O)CNC1CC2CCC(C1)N2c1ncccn1 (stereo not given in full),inactive,–
Cc1cc(CCN2CCN(c3nsc4ccccc34)CC2)cc2c1NC(=O)CC2(C)C,inactive,–

# Target: Ratio of Nucleoli Translocation and Cytoplasm, AR (gene 367) (UniProt P10275)
# Test: UPITT_HCI_U2OS_AR_TIF2_Nucleoli_Cytoplasm_Ratio_Agonist: University of Pittsburgh U2OS Androgen Receptor-Transcriptional Intermediary Factor 2 (AR-TIF2) Agonism High Content Imaging Assay for Ratio of Nucleoli Translocation and Cytoplasm (AID 2284000);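 note: hits raise the red nucleolar to cytoplasm ratio above vehicle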
# Details: not given
# Summary of the method: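 Read-out first: nucleolar-to-cytoplasm ratio of red (AR-RFP) signal, quantified by high-content imaging in U2OS cells co-expressing TIF2-GFP. Activity is scored as signal increase over DMSO. Single-point screening used 20 uM final (0.2% DMSO).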
Compound,AC50,outcome
CCC(=C(c1ccc(O)cc1)c1ccc(OCCN(C)C)cc1)c1ccccc1,26.2 µM (active),–
CCCCCCCCCCCCc1ccccc1S(=O)(=O)O,90.9 µM (active),–
COCC(C)OCC(C)O (stereo not given),–,inactive
CC(=O)CC(C)(C)O,–,inactive
Nc1cccc2c(N)cccc12,–,inactive
Cc1oc(-c2ccccc2)nc1CCOc1ccc(C[C@H](Nc2ccccc2C(=O)c2ccccc2)C(=O)O)cc1,–,inactive
Oc1cc2ccccc2c2ccccc12,–,inactive
c1ccc2c(c1)ccc1ccccc12,–,inactive
COc1cc(CCC(=O)CC(=O)CCc2ccc(O)c(OC)c2)ccc1O,–,inactive
CCCCC[C@H](O)CC(=O)CCc1ccc(O)c(OC)c1,–,inactive
CCCOc1sc(C(=O)N2CCC(c3cc(CN)ccc3F)CC2)c(C)c1Br,8.47 µM (active),–
CC[C@H](c1ccc(O)cc1)[C@@H](CC)c1ccc(O)cc1,50 µM (active),–
O=C(/C=C/c1ccc(O)cc1)CC(=O)/C=C/c1ccc(O)cc1,–,inactive
OCCC(F)(F)C(F)(F)C(F)(F)C(F)(F)C(F)(F)C(F)(F)C(F)(F)C(F)(F)F,–,inactive
NC(=O)N1C(=O)C(C(=O)c2cc(Cl)cs2)c2cc(F)c(Cl)cc21 (stereo not given),–,inactive
N#C[C@@H]1CC(F)(F)CN1C(=O)CNC1CC2CCC(C1)N2c1ncccn1 (stereo not given in full),–,inactive
Cc1cc(CCN2CCN(c3nsc4ccccc34)CC2)cc2c1NC(=O)CC2(C)C,–,inactive

# System: not listed separately
# Test: CCTE_Simmons_MITO_basal_resp_rate: CCTE's HepG2 Seahorse XF Respirometric Screening Assay at Basal Respiratory State, Simmons Lab (AID 2284001; active = hit-call score of the fitted dose curve at least 0.9, where 1 is the maximum; inactive = score below 0.9)
# Details: actives raise or lower the signal
# Summary of the method: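 HepG2 respirometry; 7-pt titration 125 nM–100 uM final; kinetic OCR at 6 min intervals for 72 min; n=3 biological, technical singles; DMSO baseline, gain or loss fit; fenpyroximate (decrease) and 2,4-DNP (increase) controls.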
Compound,AC50,outcome
CCCCCCCCCCCCN1CCCC1=O,31.4 µM (active),–
OC1CCC(C2CCCCC2)CC1 (stereo not given),50 µM (active),–
NC(=O)N(O)[C@@H]1C=C[C@H](Oc2cccc(Oc3ccc(F)cc3)c2)C1,22.1 µM (active),–
O=[N+]([O-])c1ccc(O)cc1,66.5 µM (active) and 66 µM (active),–
Nc1cccc2c(N)cccc12,–,inactive
CCc1nn(C2CCCCC2)c2cc(C3(C#N)CCC(C(=O)O)CC3)ccc12 (stereo not given),15.6 µM (active),–
Oc1cc2ccccc2c2ccccc12,28.6 µM (active),–
CCCOC(=O)c1ccc(O)cc1,35.8 µM (active),–
CN1CCN(c2ccccc2/C=C2\SCCN(c3ccc(Cl)c(Cl)c3)C2=O)CC1,–,inactive
CC[C@H](c1ccc(O)cc1)[C@@H](CC)c1ccc(O)cc1,20.8 µM (active),–
NC(=O)N1C(=O)C(C(=O)c2cc(Cl)cs2)c2cc(F)c(Cl)cc21 (stereo not given),5.91 µM (active),–
O=C(O)Cc1cc(I)c(Oc2cc(I)c(O)c(I)c2)c(I)c1,–,inactive
Cc1cc(CCN2CCN(c3nsc4ccccc34)CC2)cc2c1NC(=O)CC2(C)C,12.2 µM (active),–

# System: not listed separately
# Test: CCTE_Simmons_MITO_max_resp_rate: CCTE's HepG2 Seahorse XF Respirometric Screening Assay at Maximal Respiratory State [uncoupled], Simmons Lab (AID 2284002; active = hit-call score of the fitted dose curve at least 0.9, where 1 is the maximum; inactive = score below 0.9)
# Details: actives raise or lower the signal
# Summary of the method: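 HepG2 oxygen consumption measured on Seahorse XF after FCCP uncoupling, following test compound injection; 7 concentrations from 125 nM to 100 uM final. Readings every 6 min over 72 min, three biological replicates; bidirectional fit versus DMSO.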
Compound,AC50,outcome
CCCCCCCCCCCCN1CCCC1=O,34.8 µM (active),–
OC1CCC(C2CCCCC2)CC1 (stereo not given),–,inactive
NC(=O)N(O)[C@@H]1C=C[C@H](Oc2cccc(Oc3ccc(F)cc3)c2)C1,32.4 µM (active),–
O=[N+]([O-])c1ccc(O)cc1,–,inactive
Nc1cccc2c(N)cccc12,–,inactive
CCc1nn(C2CCCCC2)c2cc(C3(C#N)CCC(C(=O)O)CC3)ccc12 (stereo not given),25 µM (active),–
Oc1cc2ccccc2c2ccccc12,–,inactive
CCCOC(=O)c1ccc(O)cc1,–,inactive
CN1CCN(c2ccccc2/C=C2\SCCN(c3ccc(Cl)c(Cl)c3)C2=O)CC1,–,inactive
CC[C@H](c1ccc(O)cc1)[C@@H](CC)c1ccc(O)cc1,30 µM (active),–
NC(=O)N1C(=O)C(C(=O)c2cc(Cl)cs2)c2cc(F)c(Cl)cc21 (stereo not given),17.7 µM (active),–
O=C(O)Cc1cc(I)c(Oc2cc(I)c(O)c(I)c2)c(I)c1,–,inactive
Cc1cc(CCN2CCN(c3nsc4ccccc34)CC2)cc2c1NC(=O)CC2(C)C,17 µM (active),–
